Results on three compounds are retold here after PubChem BioAssay (EPA / NIEHS).

The structures appear in SMILES notation. More than one record can exist for a structure, and the calls need not agree. Active and inactive are the calls of the source. How the source made its calls: active means hit-call score of the fitted dose curve at least 0.9, where 1 is the maximum; inactive means score below 0.9.

Read-out in assay [1]: C-C motif chemokine 2 (Homo sapiens) (UniProt P13500)
Description: BSK_KF3CT_MCP1: BioMAP Diversity Plus: KF3CT Assay for Monocyte Chemoattractant Protein 1 (MCP1/CCL2) Biomarker Activity (AID 2283073). The conditions noted are these: primary human keratinocytes with fibroblasts; actives raise or lower the signal. Summed up:
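Human keratinocyte–foreskin fibroblast co-culture; MCP-1 measured by ELISA 24 h after dosing. Bidirectional fit vs DMSO; cytotoxicity tracked by SRB total protein in parallel cultures.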

Read-out in assay [2]: Matrix Metallopeptidase 9 (MMP9), MMP9 (gene 4318)
Description: BSK_KF3CT_MMP9: BioMAP Diversity Plus: KF3CT Assay for Matrix Metallopeptidase 9 (MMP9) Biomarker Activity (AID 2283074). The conditions noted are these: primary human keratinocytes with fibroblasts; actives raise or lower the signal. Summed up:
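Human keratinocyte/foreskin fibroblast co-culture; compound added; 24 h; MMP-9 by ELISA; bidirectional fit vs DMSO baseline.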

Read-out in assay [3]: urokinase plasminogen activator (uPA), PLAU (gene 5328)
Description: BSK_KF3CT_uPA: BioMAP Diversity Plus: KF3CT Assay for urokinase plasminogen activator (uPA) Biomarker Activity (AID 2283075). The conditions noted are these: primary human keratinocytes with fibroblasts; actives raise or lower the signal. An outline of the steps: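 ELISA readout of uPA, analyzed for signal gain or loss relative to DMSO, from a human primary keratinocyte–foreskin fibroblast co-culture measured 24 h after chemical treatment.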

Read-out in assay [4]: CD40, CD40 (gene 958)
Description: BSK_LPS_CD40: BioMAP Diversity Plus: LPS Assay for CD40 Biomarker Activity (AID 2283076). To be noted: primary human HUVEC with PBMC; actives raise or lower the signal. An outline of the steps:
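HUVEC plus PBMC co-culture stimulated with LPS; CD40 quantified by ELISA 24 h after compound dosing. Fitting was bidirectional relative to DMSO. SRB staining of parallel cultures flagged overt cytotoxicity.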

Read-out in assay [5]: E-selectin (Homo sapiens) (UniProt P16581)
Description: BSK_LPS_Eselectin: BioMAP Diversity Plus: LPS Assay for Eselectin Biomarker Activity (AID 2283077). The conditions noted are these: primary human HUVEC with PBMC; actives raise or lower the signal. An outline of the steps:
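Human umbilical vein endothelial cells co-cultured with PBMC under LPS stimulation; cell-surface E-selectin measured by ELISA 24 h after dosing. Change in either direction versus DMSO, with SRB total-protein staining in parallel cultures for cytotoxicity.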

Read-out in assay [6]: Interleukin-8 (IL8), CXCL8 (gene 3576)
Description: BSK_LPS_IL8: BioMAP Diversity Plus: LPS Assay for Interleukin-8 (IL8) Biomarker Activity (AID 2283078). The conditions noted are these: primary human HUVEC with PBMC; actives raise or lower the signal. Summed up:
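Human umbilical vein endothelial cells co-cultured with PBMC, LPS-stimulated, exposed to compound for 24 h. IL-8 quantified by ELISA; fitted in both directions against DMSO, with SRB total-protein staining of parallel cultures for cytotoxicity.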

Assay [7] can be described thus: BSK_LPS_SRB: Viability Assessment in the BioMAP Diversity Plus: LPS Assay (AID 2283079).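 Further: total protein by sulforhodamine B absorbance as a cytotoxicity measure; measured one day after compound addition; fitted in both directions against DMSO so loss or gain of signal counts.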 The conditions noted are these: primary human HUVEC with PBMC. Summed up:
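Co-culture of human umbilical vein endothelial cells and PBMC, read 24 h after dosing. Total protein by 0.1% SRB staining after 10% TCA fixation, absorbance at 560 nm; bidirectional fit against DMSO.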

Read-out in assay [8]: Interleukin-1 alpha (IL1a), IL1A (gene 3552)
Description: BSK_LPS_IL1a: BioMAP Diversity Plus: LPS Assay for Interleukin-1 alpha (IL1a) Biomarker Activity (AID 2283080). To be noted: primary human HUVEC with PBMC; actives raise or lower the signal. Summed up: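 Human umbilical vein endothelial cells co-cultured with PBMC and stimulated with LPS; IL-1a measured by ELISA 24 h after dosing. Bidirectional fitting against DMSO; cytotoxicity checked by SRB staining in parallel cultures.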

Read-out in assay [9]: Monocyte Chemoattractant Protein-1 (MCP1), CCL2 (gene 6347)
Description: BSK_LPS_MCP1: BioMAP Diversity Plus: LPS Assay for Monocyte Chemoattractant Protein-1 (MCP1) Biomarker Activity (AID 2283081). The conditions noted are these: primary human HUVEC with PBMC; actives raise or lower the signal. Summed up: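 Human umbilical vein endothelial cells co-cultured with PBMC, LPS-stimulated; secreted MCP-1 measured by ELISA 24 h after compound addition. Bidirectional curve fitting against DMSO baseline; SRB total-protein staining in parallel cultures for cytotoxicity.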

Assay [10] can be described thus: BSK_LPS_PGE2: BioMAP Diversity Plus: LPS Assay for Prostaglandin E2 (PGE2) Biomarker Activity (AID 2283082). The conditions noted are these: primary human HUVEC with PBMC; actives raise or lower the signal. Summed up:
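Endpoint derived from bidirectional curve fitting versus DMSO of ELISA-measured PGE2 in LPS-stimulated human primary vascular co-culture (HUVEC with PBMC) harvested at 24 h.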

Read-out in assay [11]: Macrophage colony-stimulating factor (MCSF), CSF1 (gene 1435)
Description: BSK_LPS_MCSF: BioMAP Diversity Plus: LPS Assay for Macrophage colony-stimulating factor (MCSF) Biomarker Activity (AID 2283083). To be noted: primary human HUVEC with PBMC; actives raise or lower the signal. An outline of the steps: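 HUVEC–PBMC co-culture, M-CSF measured by ELISA 24 h after chemical dosing. Fitted in both directions relative to DMSO as negative control; overt cytotoxicity assessed by SRB total-protein staining in parallel cultures.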

Read-out in assay [12]: Tissue Factor, F3 (gene 2152)
Description: BSK_LPS_TissueFactor: BioMAP Diversity Plus: LPS Assay for Tissue Factor Biomarker Activity (AID 2283084). The conditions noted are these: primary human HUVEC with PBMC; actives raise or lower the signal. An outline of the steps:
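Human umbilical vein endothelial cells co-cultured with PBMC were dosed with compound. Cell-surface CD142 was measured by ELISA 24 h later. Activity was fitted bidirectionally against DMSO, with SRB total-protein staining in parallel cultures for cytotoxicity.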

Read-out in assay [13]: Tumor necrosis factor (Homo sapiens) (UniProt P01375)
Description: BSK_LPS_TNFa: BioMAP Diversity Plus: LPS Assay for Tumour Necrosis Factor alpha (TNFa) Biomarker Activity (AID 2283085). To be noted: primary human HUVEC with PBMC; actives raise or lower the signal. An outline of the steps: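 Primary human vascular co-culture of HUVEC and PBMC; TNFa ELISA 24 h after treatment, analysed as increase or decrease relative to DMSO control.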

Read-out in assay [14]: Vascular cell adhesion molecule 1 (VCAM1), VCAM1 (gene 7412)
Description: BSK_LPS_VCAM1: BioMAP Diversity Plus: LPS Assay for Vascular cell adhesion molecule 1 (VCAM1) Biomarker Activity (AID 2283086). The conditions noted are these: primary human HUVEC with PBMC; actives raise or lower the signal. An outline of the steps: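 Primary human vascular co-culture (umbilical vein endothelium plus PBMC) stimulated with LPS received chemical; 24 h later VCAM-1 was read by ELISA. Overt cytotoxicity was assessed by sulforhodamine B staining of parallel cultures at the same time point.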

Read-out in another assay: CD38, CD38 (gene 952)
Description: BSK_SAg_CD38: BioMAP Diversity Plus: SAg Assay for CD38 Biomarker Activity (AID 2283087). To be noted: primary human HUVEC with PBMC; actives raise or lower the signal. Summed up:
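Fluorescence ELISA of cell-surface CD38 served as the read-out, with either increase or decrease fitted against DMSO controls. Cells were a human umbilical vein endothelium plus PBMC co-culture under SEB/TSST-1 stimulation, measured 24 h after dosing.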

Read-out in assay [15]: CD40, CD40 (gene 958)
Description: BSK_SAg_CD40: BioMAP Diversity Plus: SAg Assay for CD40 Biomarker Activity (AID 2283088). To be noted: primary human HUVEC with PBMC; actives raise or lower the signal. Summed up: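 HUVEC plus PBMC co-culture, superantigen-activated, with CD40 read by ELISA 24 h after dosing. Curves fitted in both directions against DMSO. Overt cytotoxicity checked by parallel SRB total-protein staining.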

Read-out in another assay: CD69, CD69 (gene 969)
Description: BSK_SAg_CD69: BioMAP Diversity Plus: SAg Assay for CD69 Biomarker Activity (AID 2283089).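 On AC50: cell surface CD69 protein quantified by ELISA with fluorescence detection.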 To be noted: primary human HUVEC with PBMC; actives raise or lower the signal. An outline of the steps: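 Endothelial/PBMC co-culture; chemical added; 24 h incubation; CD69 ELISA with fluorescence detection; bidirectional fit vs DMSO.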

Read-out in assay [16]: Monocyte Chemoattractant Protein-1 (MCP1), CCL2 (gene 6347)
Description: BSK_SAg_MCP1: BioMAP Diversity Plus: SAg Assay for Monocyte Chemoattractant Protein-1 (MCP1) Biomarker Activity (AID 2283090). The conditions noted are these: primary human HUVEC with PBMC; actives raise or lower the signal. Summed up:
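MCP-1 levels in the endothelial–PBMC SAg co-culture were quantified by ELISA at 24 h post-dosing; both increases and decreases versus DMSO scored. Cytotoxicity monitored by SRB total protein in parallel cultures.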

Read-out in assay [17]: E-selectin (Homo sapiens) (UniProt P16581)
Description: BSK_SAg_Eselectin: BioMAP Diversity Plus: SAg Assay for Eselectin Biomarker Activity (AID 2283091). To be noted: primary human HUVEC with PBMC; actives raise or lower the signal. An outline of the steps: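 Human umbilical vein endothelial cells co-cultured with peripheral blood mononuclear cells, SAg system. E-selectin is measured by ELISA 24 h after dosing and fitted bidirectionally against DMSO. Cytotoxicity is checked by SRB staining of parallel cultures.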

Read-out in assay [18]: Monokine induced gamma interferon (MIG), CXCL9 (gene 4283)
Description: BSK_SAg_MIG: BioMAP Diversity Plus: SAg Assay for Monokine induced gamma interferon (MIG) Biomarker Activity (AID 2283092). The conditions noted are these: primary human HUVEC with PBMC; actives raise or lower the signal. An outline of the steps: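 Measures CXCL9 protein by ELISA in a human vascular primary-cell co-culture (umbilical vein endothelium with PBMC) 24 h after chemical addition. Activity is scored up or down from the DMSO control.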

E-selectin (Homo sapiens), sequence (P16581 whole entry, looked up): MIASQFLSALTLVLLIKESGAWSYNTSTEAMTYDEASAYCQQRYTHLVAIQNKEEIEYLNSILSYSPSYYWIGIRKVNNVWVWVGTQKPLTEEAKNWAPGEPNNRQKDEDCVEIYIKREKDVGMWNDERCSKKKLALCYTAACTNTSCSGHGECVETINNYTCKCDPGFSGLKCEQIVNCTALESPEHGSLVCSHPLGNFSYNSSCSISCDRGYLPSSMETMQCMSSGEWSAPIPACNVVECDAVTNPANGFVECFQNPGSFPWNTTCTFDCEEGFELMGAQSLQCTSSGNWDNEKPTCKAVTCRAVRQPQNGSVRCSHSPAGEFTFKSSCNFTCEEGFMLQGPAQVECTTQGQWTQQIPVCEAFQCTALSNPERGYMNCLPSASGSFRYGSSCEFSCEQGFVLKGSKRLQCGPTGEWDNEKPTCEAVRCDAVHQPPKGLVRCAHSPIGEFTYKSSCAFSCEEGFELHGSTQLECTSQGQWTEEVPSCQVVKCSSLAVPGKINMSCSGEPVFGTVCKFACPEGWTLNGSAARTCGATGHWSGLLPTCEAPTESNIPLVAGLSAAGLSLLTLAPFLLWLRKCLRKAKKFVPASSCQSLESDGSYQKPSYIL
Tumor necrosis factor (Homo sapiens), sequence (P01375 whole entry, looked up): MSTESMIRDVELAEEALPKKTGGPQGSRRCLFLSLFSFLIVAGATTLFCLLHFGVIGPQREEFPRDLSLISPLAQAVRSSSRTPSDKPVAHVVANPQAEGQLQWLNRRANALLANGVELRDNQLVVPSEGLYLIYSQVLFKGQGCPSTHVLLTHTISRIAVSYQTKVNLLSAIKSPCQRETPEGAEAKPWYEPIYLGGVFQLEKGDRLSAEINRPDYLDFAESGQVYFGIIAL

With `C=CC(=O)OCCCCCC(C)C`, the outcome in assay [1] was “inactive”; in assay [2], “inactive”; in assay [3], “inactive”; in the assay with CD40, CD40 (gene 958) [4] it was “inactive”; in [5], “inactive”; in assay [6], “inactive”. Besides, the outcome in assay [7], in assay [8], in assay [9], in assay [10], in assay [11] and in [12] was inactive. Further, the outcome is “inactive” in assay [13]; “inactive” in assay [14]; “inactive” in the assay with CD38, CD38 (gene 952); “inactive” with CD40, CD40 (gene 958) [15]; “inactive” in the assay with CD69, CD69 (gene 969); “inactive” in assay [16]. Besides, the result in [17] and in [18] was inactive.
Regarding `O=[N+]([O-])c1ccc(O)c([N+](=O)[O-])c1`, the outcome was “inactive” in assay [1]; “inactive” in assay [2]; “inactive” in assay [3]; “inactive” in the assay with CD40, CD40 (gene 958) [4]; “inactive” in assay [5]; “inactive” in assay [6]. Also, the outcome in assay [7], in assay [8], in [9], in assay [10], in assay [11] and in [12] was inactive. Also, the outcome in assay [13] is “inactive”; in assay [14], “inactive”; with CD38, CD38 (gene 952), “inactive”; with CD40, CD40 (gene 958) [15] it was “inactive”; with CD69, CD69 (gene 969), “inactive”; in assay [16], “inactive”. The result in assay [17] and in assay [18] was inactive.
What is called AC50 is the midpoint of the concentration-response curve, whichever way the signal moves. Take `CC(=O)OC(c1ccccc1)C(Cl)(Cl)Cl` (stereo unspecified): the outcome in [1] was “inactive”; in [2], “inactive”; in assay [3], “inactive”; with CD40, CD40 (gene 958) [4], “inactive”; in [5], “inactive”; in assay [6], “inactive”. For the same compound, the result in assay [7], in assay [8], in [9], in assay [10], in assay [11] and in assay [12] was inactive. Moreover, the outcome in assay [13] was “inactive”; in assay [14] it was “inactive”; in the assay with CD38, CD38 (gene 952) it was “inactive”; in the assay with CD40, CD40 (gene 958) [15] it was “inactive”; in the assay with CD69, CD69 (gene 969), “inactive”; in assay [16] it was “inactive”. Further, in assay [18], the result was inactive. The half-maximal activity concentration (AC50) is 17.6 µM (active) in assay [8] and 14.2 µM (active) in the assay with CD69, CD69 (gene 969).
